Measured values from PubChem BioAssay (NCI).
Values joined by “and” are separate entries in the source; they are usually repeats but may differ in a detail not shown here. Equal entries are not always repeated. The panel holds about 83,000 compounds, 20% with a hit somewhere; the sample as a whole holds those more often.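 Cell lines were cultured in 96-well plates, exposed to a single compound concentration, and assessed for percent growth 48 hours later.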 Active and inactive are the calls of the source. How the source made its calls: active means growth percent below 10; inactive means the rest.

How the values were obtained:
Assay in all cases: NCI-60 one-dose screen, 48 h (100 = growth as untreated, 0 = no growth, -100 = all killed)
[1] = tested on: OVCAR-8 ovarian; conditions: 10 µM unless noted
[2] = tested on: OVCAR-5 ovarian; conditions: 10 µM unless noted
[3] = tested on: OVCAR-4 ovarian; conditions: 10 µM unless noted
[4] = tested on: SK-OV-3 ovarian; conditions: 10 µM
[5] = tested on: IGROV1 ovarian; conditions: 10 µM unless noted
[6] = tested on: OVCAR-3 ovarian; conditions: 10 µM unless noted
[7] = tested on: HS 578T breast; conditions: 10 µM unless noted
[8] = tested on: NCI/ADR-RES ovarian; conditions: 10 µM unless noted
[9] = tested on: T-47D breast; conditions: 10 µM
[10] = tested on: BT-549 breast; conditions: 10 µM unless noted
[11] = tested on: MDA-MB-435 melanoma; conditions: 10 µM unless noted
[12] = tested on: SW-620 colon; conditions: 10 µM unless noted
[13] = tested on: MCF7 breast; conditions: 10 µM unless noted
[14] = tested on: HCT-116 colon; conditions: 10 µM unless noted
[15] = tested on: HCC-2998 colon; conditions: 10 µM unless noted
[16] = tested on: KM12 colon; conditions: 10 µM unless noted
[17] = tested on: RPMI-8226 leukemia; conditions: 10 µM

Compound | growth [1] | growth [2] | growth [3] | growth [4] | growth [5] | growth [6] | growth [7] | growth [8] | growth [9] | growth [10] | growth [11] | growth [12] | growth [13] | growth [14] | growth [15] | growth [16] | growth [17]
O=C(O)C[C@H](O)C[C@H](O)/C=C/c1c(C2CC2)nc2ccccc2c1-c1ccc(F)cc1 | 61.5% (inactive) | 79% (inactive) | 111% (inactive) | 93.7% (inactive) | 53.4% (inactive) | 103% (inactive) | 70.1% (inactive) | 37.2% (inactive) | 95.9% (inactive) | 75.1% (inactive) | 93.9% (inactive) | 83.3% (inactive) | 96.3% (inactive) | 63.3% (inactive) | 99% (inactive) | 102% (inactive) | –
O=c1ccc2ccccc2o1 | 105% (inactive) | 104% (inactive) | – | 111% (inactive) | 111% (inactive) | 111% (inactive) | 105% (inactive) | 105% (inactive) | 116% (inactive) | 87.1% (inactive) | 102% (inactive) | 105% (inactive) | 98.3% (inactive) | 104% (inactive) | 106% (inactive) | 99.1% (inactive) | –
O=c1[nH]c(=O)n(C2CC(O)C(CO)O2)cc1Br (configuration not stated) | – | – | – | – | – | – | – | – | – | – | – | – | 29% [100 µM] (inactive) and -14.9% [100 µM] (active) | – | – | – | –
COc1ccc(/C=N/OCC(O)CNCc2ccccc2)cc1OC1CCCC1 (configuration not stated) | 104% (inactive) | 101% (inactive) | 91.2% (inactive) | – | 95.7% (inactive) | 104% (inactive) | 111% (inactive) | 104% (inactive) | – | 90.9% (inactive) | 99.4% (inactive) | 103% (inactive) | 93.9% (inactive) | 95.2% (inactive) | 110% (inactive) | 104% (inactive) | 98.3% (inactive)
Cc1cc(NS(=O)(=O)c2ccc(NC(=O)COc3ccc(-c4cc5ccccc5[nH]4)cc3)cc2)no1 | 32.3% (inactive) | 52.3% (inactive) | – | 13.7% (inactive) | 35.3% (inactive) | -0.541% (active) | 16.6% (inactive) | 9.15% (active) | -19.8% (active) | 11.9% (inactive) | -11.9% (active) | 15.9% (inactive) | 1.1% (active) | 2.8% (active) | -1.25% (active) | 10.3% (inactive) | 24.9% (inactive)
NC(=S)N/N=C1\c2ccccc2-c2c(F)c(F)c(F)c(F)c21 | 39.6% (inactive) | – | 56.5% (inactive) | 98.8% (inactive) | 20.8% (inactive) | 61.6% (inactive) | 107% (inactive) | 10.2% (inactive) | 8.63% (active) | – | 99.6% (inactive) | – | 28.7% (inactive) | 5.16% (active) | 90.1% (inactive) | 93.5% (inactive) | 67.1% (inactive)
NC(=O)c1cc(I)ccc1NC(=O)COc1ccccc1 | 15.9% (inactive) | 39.1% (inactive) | – | -2.65% (active) | 44.2% (inactive) | 12% (inactive) | 36.6% (inactive) | 4.28% (active) | – | 69.3% (inactive) | -56% (active) | 23.5% (inactive) | 17.7% (inactive) | 19% (inactive) | 13.9% (inactive) | 19.9% (inactive) | 9.76% (active)
C1CCC([PH+](C2CCCCC2)C2CCCCC2[PH+](C2CCCCC2)C2CCCCC2)CC1.O=C(C1[CH-]CCCC1)C1CCCC[N-]1.[Au] (configuration not stated) | – | – | 18.2% (inactive) | – | – | – | 13.8% (inactive) | – | 10.3% (inactive) | – | – | – | – | – | – | – | –
CC(O)c1cc2c(s1)C(=O)c1ccsc1C2=O (configuration not stated) | – | – | – | – | – | – | – | – | – | – | – | – | -56.8% [100 µM] (active) and -91.5% [100 µM] (active) | – | – | – | –
COc1ccc(OC)c2ncccc12 | 103% (inactive) | 107% (inactive) | – | 96.7% (inactive) | 106% (inactive) | 110% (inactive) | 107% (inactive) | – | 100% (inactive) | 97.4% (inactive) | 105% (inactive) | 99% (inactive) | 84.8% (inactive) | 100% (inactive) | 103% (inactive) | 99.6% (inactive) | 94.9% (inactive)
COc1cc2cc(Oc3ccc(NC(=O)Nc4ccc(Cl)c(C(F)(F)F)c4)cc3)c(C)nc2cc1OCCN1CCCCC1 | -34.4% (active) | – | -4.36% (active) | – | -47.2% (active) | -82.8% (active) | -44.5% (active) | 3.87% (active) | – | 71.7% (inactive) | -95.9% (active) | -89.4% (active) | -85.9% (active) | -46.3% (active) | -38.6% (active) | -79.6% (active) | –
N#CCCN1CCN(CCC#N)C1=S | 98.1% (inactive) | 101% (inactive) | 108% (inactive) | 108% (inactive) | – | 110% (inactive) | 104% (inactive) | 102% (inactive) | 108% (inactive) | 99.6% (inactive) | 106% (inactive) | 101% (inactive) | – | 101% (inactive) | – | 109% (inactive) | 111% (inactive)
C=C(C)COC(=O)c1ccccc1C(=O)OCC1(C)CO1 (configuration not stated) | 95.6% (inactive) | 96.8% (inactive) | 110% (inactive) | 110% (inactive) | – | 108% (inactive) | 104% (inactive) | 101% (inactive) | 102% (inactive) | 102% (inactive) | 106% (inactive) | 105% (inactive) | – | 105% (inactive) | – | 112% (inactive) | 110% (inactive)
O=c1c2cc(F)ccc2oc2c(NCCNCCO)nc3ccccc3c12 | 34.1% (inactive) | 60.6% (inactive) | – | – | 37% (inactive) | 55% (inactive) | 67.1% (inactive) | 48.9% (inactive) | 84.8% (inactive) | 79.8% (inactive) | 48.5% (inactive) | 21.4% (inactive) | 31.4% (inactive) | 17.2% (inactive) | 56.5% (inactive) | 31.8% (inactive) | 32.1% (inactive)
CCCCOC(=O)C1CC[C@H]2[C@@H]3CCc4cc(OC(=O)c5cccc6c(=O)c7ccccc7[nH]c56)ccc4[C@H]3CC[C@]12C (some centres not stated) | – | – | – | – | – | – | – | – | – | – | – | – | -86.3% [50 µM] (active) and -100% [50 µM] (active) | – | – | – | –
Clc1cccc(Cl)c1Nc1ccc2nnc(-c3ccncc3)n2n1 | 97.6% (inactive) | – | – | 109% (inactive) | 93.8% (inactive) | 110% (inactive) | 103% (inactive) | 101% (inactive) | 91.3% (inactive) | 114% (inactive) | 104% (inactive) | 102% (inactive) | – | 98.9% (inactive) | 97.1% (inactive) | 112% (inactive) | 93.3% (inactive)
CCC1CC(C)C(O)/C=C/C=C/CC(C)OC(=O)CC(O)C(OC)C1OC1OC(C)CC(O)(C(C)=O)C1O (configuration not stated) | – | – | – | – | – | – | – | – | – | – | – | – | 32% [100 µM] (inactive) and 5.08% [100 µM] (active) | – | – | – | –
COc1ccc(/C=C(\C#N)c2ccc(OC)cc2)cc1 | 81.9% (inactive) | 85.1% (inactive) | 81.8% (inactive) | 74.9% (inactive) | – | 62.6% (inactive) | 86.3% (inactive) | 4% (active) | 47.4% (inactive) | 95% (inactive) | 2.31% (active) | 38.6% (inactive) | 36.8% (inactive) | 55.4% (inactive) | – | 28.4% (inactive) | 55.8% (inactive)
FC(F)(F)Oc1ccc2c(c1)C[C@H]1C[C@@H](c3ccoc3)N2O1 | 101% (inactive) | 91.5% (inactive) | – | 106% (inactive) | 108% (inactive) | 112% (inactive) | – | 98.3% (inactive) | 94.8% (inactive) | 112% (inactive) | 88.8% (inactive) | 110% (inactive) | 98.6% (inactive) | 107% (inactive) | 97.5% (inactive) | – | 92.3% (inactive)
COc1cc(/C=C/C(=O)CC(=O)/C=C/c2cc(Br)c(OC)c(OC)c2)cc(Br)c1OC | 102% (inactive) | 99.1% (inactive) | – | 96.6% (inactive) | 109% (inactive) | 102% (inactive) | 113% (inactive) | 99.3% (inactive) | 83.7% (inactive) | – | 101% (inactive) | – | 97.4% (inactive) | 98.3% (inactive) | 109% (inactive) | 103% (inactive) | 116% (inactive)
Nc1nc(Nc2cc(F)c(Cl)c(F)c2)cc(=O)[nH]1 | – | – | – | – | – | – | – | – | – | – | – | – | 65.9% [100 µM] (inactive) and -23.3% [100 µM] (active) | – | – | – | –
CCN1CCN(c2ccc(Nc3ncc4ccc5ncn(C(C)C)c5c4n3)nc2)CC1 | 13.6% (inactive) | 4.92% (active) | 5.12% (active) | – | -4.82% (active) | -28.2% (active) | -20.8% (active) | 2.06% (active) | – | -24.7% (active) | 0.992% (active) | -7.47% (active) | -1.88% (active) | 8.77% (active) | -4.57% (active) | -16.9% (active) | –
NC(=O)c1c(Br)c(Br)c(Br)c(Br)c1C(=O)O (tested in a mixture with another compound) | – | – | 94.3% (inactive) | – | – | – | – | – | – | – | – | – | – | – | – | – | –
